# According to the supplement of paper PMC12669032:
# Values without a mark were called inactive.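 Rule for the calls: active = AUC reduced over 20% with Padj below 0.05 in at least 2 of 3 replicates; inactive = otherwise.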
# Assays:
# Assay in all cases: growth AUC relative to DMSO control (median of replicates) (fraction); higher = more growth (less inhibition), active = hit call of the paper
# Conditions in all cases: 20 µM; 24 h
# Akkermansia muciniphila = system: Akkermansia muciniphila
# Procedure, shortened: (§1)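 Each value is the median of three biological replicates, grown on separate days, of a gut bacterial monoculture incubated anaerobically at 37 °C in mGAM with 20 µM compound (1% DMSO). Cultures started at OD600 0.05 and were read at OD600 hourly for 24 h, with the minimum OD set to 0. Area under the growth curve was normalised to the plate median of solvent-only wells, or to row and column medians on the industrial chemical plate.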
# Bacteroides caccae = system: Bacteroides caccae
# Procedure, shortened: as §1
# Bacteroides clarus = system: Bacteroides clarus
# Procedure, shortened: as §1
# Bacteroides dorei = system: Bacteroides dorei
# Procedure, shortened: as §1
# Bacteroides stercoris = system: Bacteroides stercoris
# Procedure, shortened: as §1
# [1] = system: Bacteroides thetaiotaomicron
# Procedure, shortened: as §1
# Bacteroides uniformis = system: Bacteroides uniformis
# Procedure, shortened: as §1
# [2] = system: Bifidobacterium longum subsp. longum
# Procedure, shortened: as §1
# Clostridium difficile = system: Clostridium difficile
# Procedure, shortened: as §1
# Collinsella aerofaciens = system: Collinsella aerofaciens
# Procedure, shortened: as §1
# Coprococcus comes = system: Coprococcus comes
# Procedure, shortened: as §1
# Escherichia coli ED1a = system: Escherichia coli ED1a
# Procedure, shortened: as §1
# Escherichia coli IAI1 = system: Escherichia coli IAI1
# Procedure, shortened: as §1
# Eubacterium rectale = system: Eubacterium rectale
# Procedure, shortened: as §1
# [3] = system: Fusobacterium nucleatum subsp. animalis
# Procedure, shortened: as §1
# Lactobacillus gasseri = system: Lactobacillus gasseri
# Procedure, shortened: as §1
# Lactobacillus paracasei = system: Lactobacillus paracasei
# Procedure, shortened: as §1
# Odoribacter splanchnicus = system: Odoribacter splanchnicus
# Procedure, shortened: as §1
# [4] = system: Parabacteroides distasonis
# Procedure, shortened: as §1
# Parabacteroides merdae = system: Parabacteroides merdae
# Procedure, shortened: as §1
Structure (SMILES),growth AUC (Akkermansia muciniphila),growth AUC (Bacteroides caccae),growth AUC (Bacteroides clarus),growth AUC (Bacteroides dorei),growth AUC (Bacteroides stercoris),growth AUC [1],growth AUC (Bacteroides uniformis),growth AUC [2],growth AUC (Clostridium difficile),growth AUC (Collinsella aerofaciens),growth AUC (Coprococcus comes),growth AUC (Escherichia coli ED1a),growth AUC (Escherichia coli IAI1),growth AUC (Eubacterium rectale),growth AUC [3],growth AUC (Lactobacillus gasseri),growth AUC (Lactobacillus paracasei),growth AUC (Odoribacter splanchnicus),growth AUC [4],growth AUC (Parabacteroides merdae)
CNC(=S)S,1.07,1.01,1.04,0.996,1.08,1.02,1,1.37,0.999,0.996,1.03,1.02,1.02,1.03,1.08,1.02,1.1,1.05,1.03,1.05
CC(C)(COCc1cccc(Oc2ccccc2)c1)c1ccc(OC(F)(F)Br)cc1,0.955,0.982,0.973,1.01,1.04,0.976,1.02,0.966,1.01,0.953,0.961,0.999,0.995,0.903,0.939,1.01,1.05,0.988,1.01,0.979
COC(=O)C(C)N(C(=O)Cc1ccccc1)c1c(C)cccc1C (stereo not given),0.959,0.985,0.957,0.99,0.954,0.956,0.878,1.02,0.977,1.02,0.967,0.995,0.972,0.916,0.917,0.888,0.98,0.96,0.985,0.944
CCOP(=S)(OCC)SCn1c(=O)oc2cc(Cl)ccc21,0.99,0.921,0.94,0.936,0.831,0.945,0.927,0.943,0.978,0.991,1,0.981,0.974,1,0.93,0.918,0.994,0.979,0.892,0.955
O=C1C(Cl)=C(Cl)C(=O)C(Cl)=C1Cl,1.08,1.09,1.01,0.978,0.877,0.986,0.976,0.969,1.03,0.992,1.02,1.03,1.02,0.844,1.01,0.973,1.01,0.912,1.04,0.927
N#Cc1c(Cl)cccc1Cl,0.866,1.03,0.979,1.04,0.989,1,0.922,0.898,1.01,1.02,0.994,0.999,1.03,0.936,1.04,1.17,0.884,1.01,1.04,1.01
N#Cc1cc(Br)c(O)c(Br)c1,1.11,0.896,0.951,0.924,0.875,0.997,0.988,1.05,0.98,0.968,0.996,0.907,0.773 (active),1.28,0.864,0.903,0.988,1.1,0.915,0.94
O=[N+]([O-])c1cc(Cl)ccc1Cl,1.04,0.998,0.977,0.986,1.03,0.989,1.02,1.01,0.995,0.964,0.935,0.983,0.979,1.04,1.04,0.872,1.05,1.04,1.01,0.987
C[C@@H](Oc1ccc(Oc2ncc(C(F)(F)F)cc2Cl)cc1)C(=O)O,0.971,0.97,0.964,0.942,1.02,0.992,0.975,0.912,0.99,0.994,1,0.97,0.994,0.973,1.02,0.94,0.972,0.98,0.989,0.996
CO/C=C(/C(=O)OC)c1ccccc1Oc1cc(Oc2ccccc2C#N)ncn1,1.05,1.01,0.967,0.997,0.864,0.965,0.914,0.977,0.973,0.994,0.964,0.991,0.976,0.948,0.969,0.908,1.06,0.959,0.9,0.955
COc1cc(OC)nc(Sc2cccc(Cl)c2C(=O)O)n1,1.28,1.01,0.98,0.959,0.977,1.02,0.986,1,1.01,0.964,1.02,0.981,0.977,1.04,0.941,0.897,0.971,0.985,0.906,0.975
CC/C(=N\OC/C=C/Cl)C1=C(O)CC(C2CCOCC2)CC1=O (stereo not given),1.04,0.993,1.03,1,1.03,1.02,0.985,1.37,1.01,1.03,1.01,1,1.03,0.996,0.983,0.994,1.1,1.04,0.998,1.02
CCSC(=O)N(CC)C1CCCCC1,0.936,0.998,0.974,1.02,1.06,1.01,1.01,1.01,1.01,1.09,0.988,0.987,1.03,1.01,1.01,1.2,1,0.975,1.07,1.03
CCOC(=O)/C=C(C)/C=C/C[C@@H](C)CCCC(C)C,0.915,0.985,1.03,1.01,1.12,0.986,0.984,0.949,1.06,0.982,0.979,1,0.997,1.03,1.15,1.13,1.01,0.954,1.02,0.989
COP(=S)(Oc1cc(Cl)c(Br)cc1Cl)c1ccccc1 (stereo not given),0.925,0.949,0.928,1.02,1.44,0.98,0.993,1.02,1.03,0.976,1.02,1.01,0.992,0.893,1.03,0.852,0.982,1.03,0.957,1.01
COP(=O)(OC)Oc1ccc([N+](=O)[O-])cc1,1.17,0.989,1.03,1.02,1.01,0.991,1,1.07,1.04,0.948,1.07,1.03,0.996,1.17,1.09,0.998,1.02,0.954,0.981,1.02

Structure (SMILES),growth AUC (Akkermansia muciniphila),growth AUC (Bacteroides caccae),growth AUC (Bacteroides clarus),growth AUC (Bacteroides dorei),growth AUC (Bacteroides stercoris),growth AUC [1],growth AUC (Bacteroides uniformis),growth AUC [2],growth AUC (Clostridium difficile),growth AUC (Collinsella aerofaciens),growth AUC (Coprococcus comes),growth AUC (Escherichia coli ED1a),growth AUC (Escherichia coli IAI1),growth AUC (Eubacterium rectale),growth AUC [3],growth AUC (Lactobacillus gasseri),growth AUC (Lactobacillus paracasei),growth AUC (Odoribacter splanchnicus),growth AUC [4],growth AUC (Parabacteroides merdae)
CP(=O)(O)CC(=O)O,1.01,0.959,0.96,1.02,0.929,0.992,0.997,1.04,1.1,1.04,0.991,0.984,1,1.07,0.945,1.02,0.871,0.978,0.979,0.982
O=NN(CCO)CCO,1.01,1.01,1.02,0.979,1.18,1.01,1.02,0.837,1.01,0.994,1.01,0.994,1,0.977,1.01,0.976,1.01,1.13,0.861,1.04
Oc1c(Cl)c(Cl)cc(Cl)c1Cl,0.834,0.81,0.726 (active),0.758,0.684,0.794,0.636 (active),0.974,0.941,0.941,0.971,0.917,0.746 (active),0.947,0.923,0.936,1.02,0.666 (active),0.637 (active),0.786
C[C@@H](Oc1ccc(Cl)cc1Cl)C(=O)O,1.14,0.98,1,0.925,1.26,1,0.965,0.982,0.949,0.977,0.967,1.02,1.02,1.17,1.07,0.906,0.949,0.98,0.964,1.01
CCCN(CCC)c1c([N+](=O)[O-])cc(S(N)(=O)=O)cc1[N+](=O)[O-],0.998,0.956,0.896,0.932,0.809,0.948,0.89,0.987,0.975,0.975,0.973,0.996,0.973,0.894,0.9,0.935,0.942,0.934,0.971,0.997
C=CCOC(Cn1ccnc1)c1ccc(Cl)cc1Cl.O=S(=O)(O)O (stereo not given),0.744,0.949,0.925,1,0.994,0.931,0.977,0.843,0.884,0.845,0.184 (active),0.973,0.954,0.0325 (active),0.925,0.962,0.881,0.985,0.951,0.89
CCN(CC)C(=O)C(C)Oc1cccc2ccccc12 (stereo not given),0.935,0.996,0.976,0.981,1.05,0.984,0.958,0.989,0.965,0.999,1.01,0.979,1.01,0.983,1.02,1.03,0.977,0.96,0.997,1.02
C=CC1(C)OC(=O)N(c2cc(Cl)cc(Cl)c2)C1=O (stereo not given),1.02,0.985,0.958,1,0.994,0.989,0.99,0.917,1.02,0.999,0.982,0.979,0.967,0.956,0.991,1.1,0.878,0.982,0.98,0.982
CCCCc1c(C)nc(NCC)nc1OS(=O)(=O)N(C)C,1.07,1.01,0.967,0.909,0.895,0.944,0.901,0.996,1.01,0.977,0.996,0.987,1.01,1.16,0.968,0.931,0.987,0.891,0.598 (active),0.906
CCO/N=C(\CC)C1=C(O)CC(c2c(C)cc(C)cc2C)CC1=O (stereo not given),1.1,0.821,1,0.999,0.97,0.986,0.962,1.05,0.969,0.943,1,0.992,0.978,1.07,1.05,0.875,0.969,1.07,0.995,0.909
O=C(O)c1nc(Cl)ccc1Cl,1.11,1.01,1.02,1.03,1.11,0.993,1.01,1.03,0.975,0.982,1.03,0.995,1.01,0.952,0.998,1.09,1.03,1.01,1.03,1.03
COP(=S)(OC)Oc1ccc([N+](=O)[O-])c(C)c1,0.998,0.992,0.968,0.984,0.969,0.99,0.97,1.04,0.988,0.952,0.982,0.986,0.979,1.1,0.994,1.01,1.01,0.962,0.89,0.944
C1CCC(NC2CCCCC2)CC1.O=NO,0.874,0.983,0.991,0.991,0.831,0.984,0.943,0.967,1.01,1.08,0.832,0.991,0.95,0.601 (active),1,1.06,0.985,0.93,0.936,0.753 (active)
O=C(Nc1ccccc1)c1ccccc1I,0.823,1.03,1,0.994,1.05,1.01,0.975,1.03,1.08,1.07,1.05,1.04,1,0.97,1.04,1.09,0.96,0.989,0.991,1.01
CCC(C)c1cc([N+](=O)[O-])cc([N+](=O)[O-])c1O (stereo not given),1.07,0.967,0.879,0.902,0.865,0.876,0.889,0.981,0.951,0.956,0.884,0.935,0.924,0.939,0.737,0.959,0.925,0.799 (active),0.841,0.929
CNc1nc(C)c(C)c(OC(=O)N(C)C)n1,0.975,0.99,0.953,1.02,0.963,0.986,1.04,1.04,0.987,0.994,0.998,1.01,0.957,1.05,1.09,1.03,0.971,0.985,1.01,0.998
